Assay [1] is described as follows: qHTS for Inhibitors of the Functional Ribonucleoprotein Complex (vRNP) of Lassa (LASV) Arenavirus: LASV Primary Screen - GLuc reporter signal (AID 1347082; calls by dose curve; tested in HEK293 reporter line; also: nearly all actives have a fitted effect of over 60% in size). To be noted: LASV minigenome vRNP, Gaussia luciferase reporter; series mostly up to 57.5 µM.
Assay [2] is described as follows: qHTS for Inhibitors of the Functional Ribonucleoprotein Complex (vRNP) of Lassa (LASV) Arenavirus: Viability assay - alamar blue signal for LASV Primary Screen (AID 1347083; calls by dose curve; tested in HEK293 reporter line; also: nearly all actives have a fitted effect of over 80% in size; also: potency is read from the fitted curve at half-maximal effect). To be noted: cell viability, alamar blue fluorescence (LASV minigenome counter-screen); series mostly up to 57.5 µM.
A short description of assay [3]: qHTS for Inhibitors of the Functional Ribonucleoprotein Complex (vRNP) of Lymphocytic Choriomeningitis Arenaviruses (LCMV): Viability assay - alamar blue signal for LCMV Primary Screen (AID 1347085; calls by dose curve; tested in HEK293 reporter line; also: nearly all actives have a fitted effect of over 80% in size). Particulars: alamar blue viability counter-screen, LCMV vRNP screen cells; series mostly up to 57.5 µM. In general terms: Quantitative high-throughput screening tests each substance at several concentrations.

Assay [4] concerns the target Nucleoprotein (Lymphocytic choriomeningitis virus (strain Armstrong)) (UniProt P09992). In words: qHTS for Inhibitors of the Functional Ribonucleoprotein Complex (vRNP) of Lymphocytic Choriomeningitis Arenaviruses (LCMV): LCMV Primary Screen - GLuc reporter signal (AID 1347086; calls by dose curve; also: nearly all actives have a fitted effect of over 70% in size). Particulars: LCMV minigenome vRNP cell assay, Gaussia luciferase reporter; series mostly up to 57.5 µM.

In assay [5] the test system is CRL-7250. In words: qHTS assay to identify novel small-molecules to repurpose for Merkel cell carcinoma treatment (AID 1296009). Also: nearly all actives have a fitted effect of over 60% in size. To be noted: MCC and control cell lines, CellTiter-Glo viability, 72 h; series mostly up to 92 µM. The essentials:
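CellTiter-Glo luminescence after 72 hr compound exposure at 37 degree celsius gave cell viability. Libraries NPC and MIPE were run as 8- and 11-point dose responses; RLUs normalized to DMSO (negative) and no-cell (cytotoxicity) controls.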

This note sets out measurements from PubChem BioAssay (NCATS).

SMILES strings stand for the structures. Inconclusive results are not listed. Activity calls are given as the source filed them. Unless noted, calls follow the shape of the dose curve; as a rule, active = well fitted inhibition curve with a large enough effect; inconclusive = small, poorly fitted or top-dose-only effect; inactive = flat fitted curve, though single readings scatter.

Nucleoprotein (Lymphocytic choriomeningitis virus (strain Armstrong)), sequence (P09992 whole entry, looked up): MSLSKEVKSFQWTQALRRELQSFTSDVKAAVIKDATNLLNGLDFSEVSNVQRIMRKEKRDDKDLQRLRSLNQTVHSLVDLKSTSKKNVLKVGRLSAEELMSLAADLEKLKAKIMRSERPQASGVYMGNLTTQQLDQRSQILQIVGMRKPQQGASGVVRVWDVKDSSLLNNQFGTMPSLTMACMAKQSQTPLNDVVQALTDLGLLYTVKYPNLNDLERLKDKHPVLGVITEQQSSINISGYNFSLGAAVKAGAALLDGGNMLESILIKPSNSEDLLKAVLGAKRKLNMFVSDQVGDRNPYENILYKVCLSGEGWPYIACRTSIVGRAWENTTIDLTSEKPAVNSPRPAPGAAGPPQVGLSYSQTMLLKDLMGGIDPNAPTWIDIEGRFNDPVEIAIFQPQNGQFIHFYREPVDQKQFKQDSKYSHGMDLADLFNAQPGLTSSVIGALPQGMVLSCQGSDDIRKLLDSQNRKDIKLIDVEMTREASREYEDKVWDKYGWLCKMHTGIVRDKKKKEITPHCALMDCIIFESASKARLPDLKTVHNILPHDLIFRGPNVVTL

Regarding `COC(=O)[C@@H]1[C@H]2C[C@@H]3c4[nH]c5ccccc5c4CCN3C[C@@H]2CC[C@@H]1O`, the Potency result in assay [1], in assay [2], in assay [3], in assay [4] and in assay [5] was “inactive” throughout.
Regarding `COC(=O)N[C@H](C(=O)N1CCC[C@@H]1c1ncc(-c2ccc(-c3ccc(-c4cnc([C@@H]5CCCN5C(=O)[C@@H](NC(=O)OC)C(C)C)[nH]4)cc3)cc2)[nH]1)C(C)C`, the Potency entry in assay [1], in assay [2], in assay [3] and in assay [5] was “inactive” throughout.
In the case of `CC(=O)O[C@]1(C(C)=O)CC[C@H]2[C@@H]3C=C(C)C4=CC(=O)CC[C@]4(C)[C@@H]3CC[C@@]21C`, the Potency entry in assay [1], in assay [2], in assay [3], in assay [4] and in assay [5] was “inactive” in each case.
With `NC1CCC(Nc2nc(Nc3ccc(C(=O)N4CCCCC4)cc3)c3ncn(-c4cccc(F)c4)c3n2)CC1` (stereo not given), the Potency entry in assay [1], in assay [2], in assay [3], in assay [4] and in assay [5] was “inactive” each time.
Regarding `O=C(NNC(=O)c1ccc(CNS(=O)(=O)c2ccc(F)c(Cl)c2)cc1)c1ccccc1`, the Potency entry in assay [1], in assay [2], in assay [3], in assay [4] and in assay [5] was “inactive” each time.
`CCNC(=O)Nc1ccc(Oc2ncnc(N)c2C=NOC)cc1Cl`: the Potency result in assay [1], in assay [2], in assay [3], in assay [4] and in assay [5] was “inactive” each time.
For `C[N+]1(C)[C@@H]2C[C@@H](OC(=O)C(O)(c3cccs3)c3cccs3)C[C@H]1[C@@H]1O[C@@H]12`, the Potency result in assay [1], in assay [2], in assay [3], in assay [4] and in assay [5] was “inactive” in each case.
`O=C(O)[C@H](CC(=O)N1C[C@@H]2CCCC[C@H]2C1)Cc1ccccc1`: the Potency result in assay [1], in assay [2], in assay [3], in assay [4] and in assay [5] was “inactive” throughout.
`CCNC(=O)Nc1ccc2ncc(Nc3ccc(C)cc3)nc2n1`: the Potency entry in assay [1] and in assay [5] was “inactive” in each case. Further, the Potency in assay [2] was 2170 nM (active).
With `CCOC(=O)O[C@]1(C(=O)OCCl)CC[C@@H]2[C@H]3CCC4=CC(=O)C=C[C@]4(C)[C@@H]3[C@@H](O)C[C@@]21C`, the Potency entry in assay [1], in assay [2], in assay [3], in assay [4] and in assay [5] was “inactive” in each case.
On to `CC1(C)[C@H]2CC[C@]3(C)[C@@H](C(=O)C=C4[C@@H]5C[C@@](C)(C(=O)O)CC[C@]5(C)CC[C@]43C)[C@@]2(C)CC[C@@H]1O`, for which the Potency entry in assay [1], in assay [2], in assay [3], in assay [4] and in assay [5] was “inactive” throughout.
Turning to `COc1cc([C@H]2Oc3cc([C@H]4Oc5cc(O)cc(O)c5C(=O)[C@H]4O)ccc3O[C@H]2CO)ccc1O`, the Potency result in assay [1], in assay [2], in assay [3], in assay [4] and in assay [5] was “inactive” in each case.
Turning to `CC(=O)N[C@@H]1[C@H](O[C@@H]2c3ccc(c(Cl)c3)Oc3cc4cc(c3O[C@H]3O[C@H](CO)[C@@H](O)[C@H](O)[C@H]3NC(=O)CCCCCCCC(C)C)Oc3ccc(cc3Cl)C[C@H]3NC(=O)[C@H](N)c5ccc(O)c(c5)Oc5cc(O)cc(c5)[C@H](NC3=O)C(=O)N[C@H]4C(=O)N[C@H]3C(=O)N[C@@H]2C(=O)N[C@@H](C(=O)O)c2cc(O)cc(O[C@H]4O[C@H](CO)[C@@H](O)[C@H](O)[C@H]4O)c2-c2cc3ccc2O)O[C@H](CO)[C@@H](O)[C@@H]1O`, the Potency entry in assay [1], in assay [2], in assay [3], in assay [4] and in assay [5] was “inactive” each time.
For `C=CC1=C(C(=O)O)N2C(=O)[C@@H](NC(=O)C(=NO)c3csc(N)n3)[C@H]2SC1`, the Potency entry in assay [1], in assay [2], in assay [3], in assay [4] and in assay [5] was “inactive” in each case.
For the compound `CC(=O)C1=C(O)C=C2Oc3c(C(C)=O)c(O)c(C)c(O)c3C2(C)C1=O` (stereo not given), the Potency entry in assay [1], in assay [2], in assay [3], in assay [4] and in assay [5] was “inactive” throughout.
Consider `NC(=O)NN=Cc1ccc([N+](=O)[O-])o1`, for which the Potency result in assay [1], in assay [2], in assay [3], in assay [4] and in assay [5] was “inactive” each time.
On to `Clc1cccc(-n2nnnc2NCc2ccccc2Oc2ccccn2)c1Cl`, for which the Potency result in assay [1], in assay [2], in assay [3], in assay [4] and in assay [5] was “inactive” in each case.
As for `CN(C1CCc2c(c3ccccc3n2CC(=O)O)C1)S(=O)(=O)c1ccc(F)cc1` (stereo not given), the Potency result in assay [1], in assay [2], in assay [3], in assay [4] and in assay [5] was “inactive” throughout.
Regarding `CN[C@@H]1[C@@H](O)[C@@H](O[C@@H]2[C@@H](O)[C@H](O[C@H]3O[C@H](CN)[C@@H](O)[C@H](O)[C@@H]3O)[C@@H](N)C[C@@H]2NC(=O)[C@@H](O)CN)OC[C@]1(C)O`, the Potency entry in assay [1], in assay [2], in assay [3], in assay [4] and in assay [5] was “inactive” throughout.
`CC(C)(Cc1ccc2ccccc2c1)NC[C@@H](O)COc1cccc(Cl)c1C#N`: the Potency entry in assay [1], in assay [2], in assay [3], in assay [4] and in assay [5] was “inactive” throughout.
Regarding `CON=C(C(=O)N[C@@H]1C(=O)N2C(C(=O)OCOC(=O)C(C)(C)C)=C(C=Cc3scnc3C)CS[C@H]12)c1csc(N)n1`, the Potency entry in assay [1], in assay [2], in assay [3], in assay [4] and in assay [5] was “inactive” each time.
With `CN(C)CCOc1ccc(-c2nc(-c3ccc4c(c3)CCC4=NO)c(-c3ccncc3)[nH]2)cc1`, the Potency entry in assay [1], in assay [2], in assay [3], in assay [4] and in assay [5] was “inactive” throughout.
Take `O=C(O)C1=NC(C(=O)O)CC(C=CN2c3cc(O)c(OC4OC(CO)C(O)C(O)C4O)cc3CC2C(=O)O)=C1` (stereo not given): the Potency entry in assay [1], in assay [2], in assay [3], in assay [4] and in assay [5] was “inactive” throughout.
Regarding `CN(C)c1ccccc1CN1CCCN(Cc2ccccc2N(C)C)C1c1ccncc1`, the Potency entry in assay [1], in assay [2] and in assay [5] was “inactive” in each case.
Consider `CC1(C)S[C@H]2[C@H](NC(=O)[C@@H](N)c3ccc(O)cc3)C(=O)N2[C@@H]1C(=O)O`, for which the Potency result in assay [1], in assay [2], in assay [3], in assay [4] and in assay [5] was “inactive” throughout.
For `O=C(NCc1ccccc1)[C@H](Cc1ccccc1)NC(=O)[C@@H]1O[C@@H]1C(=O)NCCc1ccc(O)cc1`, the Potency result in assay [1], in assay [2], in assay [3] and in assay [5] was “inactive” in each case.
`OC[C@H]1O[C@@H](Oc2cc(O)cc(C=Cc3ccc(O)cc3)c2)[C@H](O)[C@@H](O)[C@H]1O`: the Potency result in assay [1], in assay [2], in assay [3], in assay [4] and in assay [5] was “inactive” in each case.
For the compound `O=C1Nc2ccc(I)cc2C1=Cc1cc(Br)c(O)c(Br)c1`, the Potency result in assay [1], in assay [2], in assay [3], in assay [4] and in assay [5] was “inactive” each time.
Consider `C=CC[N+]1([C@H]2C[C@H]3[C@@H]4CC[C@H]5C[C@H](O)[C@@H](N6CCOCC6)C[C@]5(C)[C@@H]4CC[C@]3(C)[C@H]2OC(C)=O)CCCC1`, for which the Potency entry in assay [1], in assay [2], in assay [3], in assay [4] and in assay [5] was “inactive” each time.
On to `C=C[C@@H]1CN2CCC1C[C@@H]2C(O)c1ccnc2ccc(OC)cc12` (stereo not given in full), for which the Potency entry in assay [1], in assay [2], in assay [3], in assay [4] and in assay [5] was “inactive” in each case.
`CCn1c(=O)n([C@H]2CCCN(c3nccc(-c4cc5ccccc5o4)n3)C2)c2ccccc21`: the Potency result in assay [5] was “inactive”.
`COc1c(O)cc2c(c1O)[C@@H]1O[C@H](CO)[C@@H](O)[C@H](O)[C@H]1OC2=O`: the Potency entry in assay [1], in assay [2], in assay [3], in assay [4] and in assay [5] was “inactive” throughout.
As to `O=C(CS(=O)Cc1ccco1)NCC=CCOc1cc(CN2CCCCC2)ccn1` (stereo not given), the Potency entry in assay [1], in assay [2], in assay [3], in assay [4] and in assay [5] was “inactive” throughout.
